This is an account of results in PubChem BioAssay AID2685 (National Center for Advancing Translational Sciences (NCATS), 2010).

Several values for one entry are separate records, joined by “and”; a condition that tells them apart may be missing. Identical values can stand only once. The campaign covered roughly 320,000 compounds. About 2,100 (0.66%) were called active. About 53% were inconclusive and are not listed. This is one part of a sample in which actives are shown more often than they occur. Calls come from the whole dose curve; as a rule, active = well fitted inhibition curve with a large enough effect in the signal ratio, with a control signal flat (not every such curve was filed as active); inconclusive = small, poorly fitted or top-dose-only effect, or effect the other way, or a change in a side signal; inactive = flat fitted curve, though single readings scatter; the % refers to the signal ratio.
Potency is the fitted concentration of half-maximal effect.

The experiment can be described thus: qHTS Assay for Lipid Storage Modulators in Drosophila S3 Cells.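 For cell number change: cells counted by Cell Tracker Red CMTPX staining in the red channel.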 For lipid storage change, negative = inhibition: % is set by controls: 0 for no effect and ±100 for the full control effect. Particulars: BODIPY lipid droplet fluorescence, 18-24 h, cells fed with added oleic acid; cell number change: measured here: cell count max response; series mostly up to 46.1 µM; lipid storage change, negative = inhibition: at the top concentration. The method, boiled down:
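Drosophila S3 cells loaded with oleic acid (400 uM, as added) and compounds at several concentrations; lipid droplets imaged by 488-nm laser-scanning cytometry, 500–530 nm intensity and object ratio to cell channel. Percent activity normalized to 20 uM Triacsin C.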
With `Cc1cc(C)c(C)c(S(=O)(=O)N2CCC(C(=O)N3CCCC3)CC2)c1C`, the “lipid storage change, negative = inhibition” value is -11% (inactive) and the cell number change was 0.752%.
For `CN(C)S(=O)(=O)Nc1cc(F)cc(F)c1`, in that order: -32.6% (inactive) and -8.31%.
As for `O=[N+]([O-])c1ccc(N2CCCCC2)cc1`, the “lipid storage change, negative = inhibition” value was 15% (inactive) and the cell number change was 7.1%.
In the same order, the values of `Cc1ccc(S(=O)(=O)N/N=C/c2ccc3nccnc3c2)cc1` are 9.08% (inactive) and -5.68%.
As for `COC(=O)CNC(c1ccccc1)c1cc(Br)ccc1NC(C)=O` (stereo not given), the “lipid storage change, negative = inhibition” value was 10.9% (inactive) and the cell number change was 6.76%.
In the same order, the values of `Cc1ccc(C(=O)NCc2ccco2)cc1S(=O)(=O)N1CCOCC1` are -5.7% (inactive) and -14.2%.
In the same order, the values of `CCOC(=O)C1(Cc2ccccc2C(F)(F)F)CCN(C2CCN(C(C)=O)CC2)CC1` are 6.45% (inactive) and 11.4%.
`COc1cccc(-c2cc(C(=O)NCC3CCCO3)c3ccccc3n2)c1` (stereo not given): the compound was called inactive.
For the compound `CN(C)S(=O)(=O)c1ccc2c(c1)/C(=C/c1cc3c([nH]1)CCCC3)C(=O)N2`, the Potency is 5.17 µM (active) and the cell number change is 2.43%.
For the compound `FC(F)(F)c1cc(C(F)(F)F)c2ccc(N3CCOCC3)nc2n1`, the “lipid storage change, negative = inhibition” value is 1.42% (inactive) and the cell number change turned out to be 4.12%.
In the same order, the values of `COc1ccccc1-n1c(SCC(=O)Nc2nnc(C)s2)nc2c(c1=O)SCC2` are 0.949% (inactive) and 4.2%.
For `COc1cccc(C2CCCN2Cc2nc(CC3CC3)no2)c1` (stereo not given), in that order: 13.7% (inactive) and -10.7%.
Turning to `CN1CCN(NC(=O)c2cc(-c3ccccn3)nc3ccccc23)CC1`, the “lipid storage change, negative = inhibition” value is 6.1% (inactive) and the cell number change is 28.4%.
For `CC(C)c1ccc(OCCCN2CCCC2)cc1`, in that order: -5.07% (inactive) and 0.741%.
For `Cc1nc(C(C)NC(=O)CCc2nnc(-c3ccsc3)o2)cs1` (stereo not given), the compound was classed as inactive and the cell number change was determined as -5.47%.
With `CCN1CCN(Cc2ccc(NC(=O)c3ccc(C)c(NC(=O)c4cccc5[nH]ccc45)c3)cc2C(F)(F)F)CC1`, the “lipid storage change, negative = inhibition” value was -1.09% (inactive) and the cell number change turned out to be -3.74%.
In the same order, the values of `COc1cccc(C2/C(=C(/O)c3ccc(F)cc3)C(=O)C(=O)N2CCN(C)C)c1` (stereo not given) are 0.584% (inactive) and 5.93%.
In the same order, the values of `Nc1cccc2c1C(=O)N(C(=O)/C=C/c1ccc(F)cc1)C2=O` are -17.9% (inactive) and -29.8%.
Regarding `O=C(Nc1ccc(S(=O)(=O)N2CCOCC2)cc1)c1ccco1`, the call was inactive.
As for `Cc1ccnc(NC(=O)CCC(=O)N(CC(=O)NC(C)(C)C)c2ccc3c(c2)OCCO3)c1`, the “lipid storage change, negative = inhibition” value was -7.53% (inactive) and the cell number change was 5.82%.
For `COc1ccc(/C(C)=N/NC(=O)CNC(=O)/C=C\c2ccco2)cc1`, the “lipid storage change, negative = inhibition” value was 6.78% (inactive) and the cell number change is 25.3%.
For `O=C(COC(=O)c1c2c(nc3ccccc13)CCCC2)c1cccs1`, in that order: -22.3% (inactive) and 9.93%.
As to `CC(C)NS(=O)(=O)c1ccc(CCC(=O)NCc2ccccn2)cc1`, the “lipid storage change, negative = inhibition” value is 21.7% (inactive) and the cell number change is 6.74%.
`COc1ccc(-n2cc(CN(C)C(C)c3ccncn3)c(-c3cccc(F)c3)n2)cc1` (stereo not given): the “lipid storage change, negative = inhibition” value is 10.9% (inactive) and the cell number change worked out at -0.848%.
`O=C1[C@H](O)[C@@H](O)C(=O)N1Cc1ccccc1`: the compound was classed as inactive and the cell number change was 24.4%.
For `COc1ccc(CNC2c3ccccc3-c3ccccc32)cc1OC`, the Potency was 3.66 µM (active) and the cell number change was 14.9%.
Consider `CC1CCN(C(=O)c2ccccc2NS(=O)(=O)c2ccccc2)CC1`, for which the outcome was inactive and the cell number change was 7.63%.
`C/C(=N\Nc1ccc([N+](=O)[O-])cc1)c1ccc2c(c1)OCO2`: the “lipid storage change, negative = inhibition” value is -8.87% (inactive) and the cell number change worked out at -16.9%.
In the same order, the values of `COc1ccccc1N(C)S(=O)(=O)c1ccc(C(=O)O)cc1` are -19.5% (inactive) and -4.33%.
In the same order, the values of `O=C(Nc1cccc(Cl)c1)c1ccc2c(=O)n3c(nc2c1)CCCCC3` are 16% (inactive) and -6.1%.
In the same order, the values of `O=C(O)CCCc1ccc2ccc3cccc4ccc1c2c34` are 7.63% (inactive) and 11.3%.
As to `Nc1nnnn1CC(=O)OCc1cccc(Br)c1`, the Potency was 2.06 µM (active) and the cell number change is 4.89%.
As for `CCN1C(=O)[C@H]2[C@@H](c3ccc(C)cc3)N3C(=O)N(c4ccc(C(F)(F)F)cc4)C(=O)[C@@]3(CC(C)C)[C@H]2C1=O`, the Potency was 18.4 µM (active) and the cell number change came out at 11.1%.
For `COc1cccc(NC(=O)Cn2nnc(C(=O)NCCc3ccccc3)c2N)c1`, in that order: 20.6 µM (active) and 2.67%.
Take `O=C(c1cc(=O)c2cc(Cl)ccc2o1)N1CCN(Cc2ccccc2)CC1`: the “lipid storage change, negative = inhibition” value is 11.7% (inactive) and the cell number change worked out at 10.7%.
With `Cc1ccc2[nH]c(=O)c(CN(CC3CCCO3)C(=S)Nc3ccccc3)cc2c1` (stereo not given), the “lipid storage change, negative = inhibition” value was 13.6% (inactive) and the cell number change was -9.29%.
For `O=C1NC2(CCCCC2)Cc2ccccc21`, in that order: 20.7% (inactive) and 2.36%.
With `O=c1c(Cc2ccc(Cl)cc2)c(O)ccn1Cc1cccs1`, the “lipid storage change, negative = inhibition” value is -8.38% (inactive) and the cell number change came to 1.85%.
In the same order, the values of `CC(=O)N1C(=O)CC(C)N(C(C)=O)c2ccc([N+](=O)[O-])cc21` (stereo not given) are 2.55% (inactive) and 1.88%.
As to `COc1ccc(/C(C)=N/NC(=S)NCCc2ccccc2)cc1`, the outcome was inactive.
`CN(Cc1ccco1)c1ncnc2ccc(-c3ccoc3)cc12`: the Potency is -1.69% and -0.798%.
With `CC[C@@H](C)[C@@H](C(=O)N1CCN(C(=O)OC(C)(C)C)CC1)n1cc(CCCN=C(NC(=O)OC(C)(C)C)NC(=O)OC(C)(C)C)nn1`, the “lipid storage change, negative = inhibition” value is -15.3% (inactive) and the cell number change is -5.51%.
With `CCN1CCN(C(=S)Nc2ccc(C(C)=O)cc2)CC1`, the “lipid storage change, negative = inhibition” value was 9.37% (inactive).
For `O=C(c1ccc(CS(=O)c2cccc(Cl)c2)o1)N1CCN(c2ccccn2)CC1` (stereo not given), the Potency is 18.4 µM (active) and the cell number change was -26.2%.
As to `CCn1c(CSCc2ccc(C)cc2)nnc1SCC(=O)NCc1ccccc1`, the Potency was 20.6 µM (active) and the cell number change was -15.2%.
